The values that follow come from PubChem BioAssay AID504332 (National Center for Advancing Translational Sciences (NCATS), 2011).

In all, about 350,000 compounds went through this assay and about 31,000 (8.9%) were called active. Another 15% or so got no clear call; they are omitted. The entries come from a sample that favours actives as a whole. A number with no mark means an inactive call. Calls come from the whole dose curve; as a rule, active = well fitted inhibition curve with a large enough effect; inconclusive = small, poorly fitted or top-dose-only effect; inactive = no such curve, though single readings can be large or run the other way.
% is set by controls: 0 for no effect and ±100 for the full control effect; potency is the fitted concentration of half-maximal effect.

The assay deals with Histone-lysine N-methyltransferase EHMT2 (Homo sapiens) (UniProt Q96KQ7). The assay is described as follows: qHTS Assay for Inhibitors of Histone Lysine Methyltransferase G9a. Note: nearly all actives have a fitted effect of over 75% in size. To be noted: G9a H3K9 monomethylation, AlphaScreen, 2 h; series mostly up to 59 µM; activity, negative = inhibition: at the top concentration. The text has this: Methylated lysines, on the N-terminal tails of histone proteins serve as epigenetic markers to recruit factors that can then modify local chromatin structure to lead to functional consequences. G9a and other members of the SUV39 family of the SET domain-containing superfamily of histone lysine methyltransferases (HMT) have been identified to specifically methylate Lys9 of histone H3 (H3K9). G9a catalyzes the mono- and di-methylation of H3K9 in mammalian euchromatic regions, where the resulting H3K9me2 is indicative of transcriptional repression. […] The inhibition of G9a will result in transcriptional activation and work synergistically with DNA methyltransferase and histone deacetylase inhibitors, to kill cancer cells. This qHTS assay for identification of G9a inhibitors is a chemiluminescence based AlphaScreen (PerkinElmer). Methylation of biotinylated-histone peptide is measured through specific antibody-based detection, in conjunction with streptavidin-coated donor and anti-IgG antibody-coated acceptor beads. The method is particularly well suited for detection of inhibitors acting by the desired histone peptide competitive mechanism and is applicable to testing other HMTs. Although AlphaScreen has significant advantages with its utility in a variety of epigenetic target assays, the primary screening data provided in this deposition should be used with caution due to the prevalence of screening artifacts. An AlphaScreen counterscreen is highly recommended to be run against any putative actives to eliminate non specific artifacts. Alternatively, one can use other AlphaScreen assays in PubChem to filter out promiscuous hits. Quinn et al. A chemiluminescence-based method for identification of histone lysine methyltransferase inhibitors. Mol Biosyst 6(5): 782-8. 2010. PMID: 20567762 [2] Baell,Holloway. New substructure filters for removal of pan assay interference compounds (PAINS) from screening libraries and for their exclusion in bioassays. J Med Chem. 53(7):2719-40. 2010. PMID: 20131845 NIH Molecular Libraries Probe Production Network [MLPCN] NIH Chemical Genomics Center [NCGC] Structural Genomics Consortium (SGC) NIH Grant: 5U54 MH084681-02
Histone-lysine N-methyltransferase EHMT2 (Homo sapiens), sequence (Q96KQ7 913-1193 limits assumed): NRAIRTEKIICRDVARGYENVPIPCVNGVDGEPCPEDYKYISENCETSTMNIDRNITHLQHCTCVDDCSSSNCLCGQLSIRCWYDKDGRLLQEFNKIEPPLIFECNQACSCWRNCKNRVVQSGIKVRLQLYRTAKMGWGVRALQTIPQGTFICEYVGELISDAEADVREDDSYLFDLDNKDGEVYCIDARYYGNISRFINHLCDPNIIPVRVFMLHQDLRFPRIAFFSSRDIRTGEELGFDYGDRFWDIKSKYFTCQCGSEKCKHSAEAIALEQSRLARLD
To each well of a 1,536w plate, 2ul of HMT enzyme (final 20nM) were added, using a nanoliter dispenser. The G9a- and GLP-inhibitor BIX-01294 (CID: 25150857) are used as an intraplate control, with a 16-point titration in duplicate. A Kalypsys pin-tool transferred 23nl of library compound solution in DMSO to each well. Following a 15 min incubation of enzyme with compounds at room temperature, 1ul mixture of b-H3K9 peptide substrate (final 500nM) and SAM cofactor (final 20uM) were added. Reactions were allowed to proceed at room temperature for 2 hours. Methylated b-H3K9 peptide product was detected with 0.5 ug/mL rabbit polyclonal anti-monomethyl histone H3K9 antibody (Abcam Inc., Cambridge, MA) and 20 ug/mL each streptavidin-coated donor and anti-rabbit IgG acceptor AlphaScreen beads. Antibody and beads were added in a 1ul dispense, for a final volume of 4ul, and plates were incubated, protected from the light, for 10 min at room temperature. Microplates were then read on an EnVision multilabel plate reader using the 1,536 plate HTS AlphaScreen aperture (excitation time 80 ms, measurement time 240 ms).
A general note: Quantitative high-throughput screening tests each substance at several concentrations.
Turning to `COc1ccccc1C(=O)N(Cc1ccc(C)o1)C1CCS(=O)(=O)C1` (stereo unspecified), the activity, negative = inhibition was 76.1% [at 102 µM].

Regarding `CCC(C(=O)Nc1ccc(C(C)C)cc1)c1ccccc1` (stereo unspecified), the activity, negative = inhibition was -0.762% [at 102 µM]. Take `Cc1ccsc1-c1cc(C(=O)O)c2c(ccc3ccccc32)n1`: the “activity, negative = inhibition” value was -17.8%. In the case of `C=CCOc1ccc(/C=N/NC(=O)C(C)Sc2ccccn2)cc1OCC` (stereo unspecified), the “activity, negative = inhibition” value was 11.1%.

Consider `CC(=O)N1CCCc2ccc(NS(=O)(=O)c3ccc(F)cc3F)cc21`, for which the “activity, negative = inhibition” value is -4.23% [at 12.7 µM].

Turning to `CCc1cccc(NC(=O)CSc2nccn2C)c1`, the “activity, negative = inhibition” value is -3.93%. Regarding `COc1ccc(-c2nc3c4ccccc4n(CC(=O)Nc4ccc(C(C)=O)cc4)c(=O)n3n2)cc1`, the “activity, negative = inhibition” value is -0.383%. Turning to `COc1ccc(-c2sc3ccc(OC)cc3c2C#Cc2ccccn2)cc1`, the “activity, negative = inhibition” value is -2.78% [at 0.501 µM]. The same measure, in the same setting: with `Cc1ccc(C(=O)N2c3ncnn3C3(CCCCC3)[C@@H]3CCCC[C@@H]32)cc1` the figure was -3.48%. For `COc1cccc(OC)c1C(=O)N1CCN(Cc2cccnc2)CC1`, the Potency was 7.08 µM (active).

With `COc1cccc(/C=C2\SC(=N)N(c3ccc(F)cc3)C2=O)c1`, the “activity, negative = inhibition” value was 10.2%.

`CCN(CC)S(=O)(=O)c1cc([N+](=O)[O-])ccc1NNC(=O)Nc1ccccc1`: the Potency is 15.8 µM (active).

Consider `CCc1ccccc1NC(=O)c1ccc(F)c(S(=O)(=O)NC2CCCCCC2)c1`, for which the “activity, negative = inhibition” value is -9.97%.

As to `c1csc(-c2cn3c(n2)SCC3)c1`, the Potency is 17.8 µM (active). `c1ccc(-c2cc(-c3ccccc3)[nH]n2)cc1`: the “activity, negative = inhibition” value was 26.9% [at 102 µM]. Take `CCC(=O)N1CCN(c2ccccc2NC(=O)COc2cccc(C)c2C)CC1`: the activity, negative = inhibition is 14.4% [at 102 µM]. Regarding `COc1ccc(C(=O)CN2C(=O)NC3(CCc4ccccc43)C2=O)c(OC)c1` (stereo unspecified), the “activity, negative = inhibition” value was 2.57%. As to `Cc1ccc(NS(=O)(=O)c2ccc(N/N=C/c3ccccc3OCC(=O)O)c([N+](=O)[O-])c2)c(C)c1`, the “activity, negative = inhibition” value is -115%.

For `COc1ccccc1CNC(=O)CCn1c(=O)c2ccccc2n(CC(=O)Nc2cccc(Cl)c2)c1=O`, the “activity, negative = inhibition” value is -25%. For `CC(Oc1ccc(Br)cc1)C(=O)NCC(c1ccco1)N1CCCCC1` (stereo unspecified), the “activity, negative = inhibition” value is -6.2% [at 102 µM].

In the case of `Cc1ccc(C2=CSC3=NS(=O)(=O)CCN23)cc1C`, the “activity, negative = inhibition” value was -0.694%.

As to `CN(C(=O)COC(=O)c1nc(Cl)ccc1Cl)C1CCS(=O)(=O)C1` (stereo unspecified), the activity, negative = inhibition is 11.5% [at 102 µM]. Consider `Cc1ccc(OCCCC(=O)Nc2ccc3c(c2)OCCO3)cc1`, for which the “activity, negative = inhibition” value was -14.7%. On to `O=C(CCc1ccccc1)NNc1ccc(F)cc1`, for which the Potency is 31.6 µM (active). `O=C(Nc1ccccc1)N1CCN(C2c3ccccc3-c3ccccc32)CC1`: the activity, negative = inhibition is 9.14% [at 102 µM]. As for `O=C(NCCS(=O)(=O)NCc1ccc(F)cc1)c1ccccc1`, the “activity, negative = inhibition” value is -4.54% [at 102 µM]. Regarding `COC(=O)C1(C)NC(c2ccc(C)cc2)C2C(=O)N(c3ccc(F)cc3)C(=O)C21` (stereo unspecified), the “activity, negative = inhibition” value was 7.54% [at 102 µM]. In the case of `Oc1ccc(CN2CCN(c3ncccn3)CC2)cc1`, the Potency was 79.4 µM (active).

Consider `Cc1cccc(OCc2nnc(SCn3nnc4ccccc4c3=O)o2)c1`, for which the “activity, negative = inhibition” value was 2.43%. As for `COc1cccc2sc(N(CCCN(C)C)C(=O)CCS(=O)(=O)c3ccccc3)nc12`, the Potency is 8.91 µM (active). As to `N#C/C(=C/c1ccc(-c2ccccc2[N+](=O)[O-])o1)C(=O)NCCN1CCCCC1`, the “activity, negative = inhibition” value is 16.8% [at 12.7 µM]. As for `O=C(NCc1ccccc1CN1CCCC1)C1CCN(S(=O)(=O)c2ccc(Cl)cc2)CC1`, the “activity, negative = inhibition” value is 16%. Consider `CCc1ccc(-n2nc(C)c3c(C)cc(=O)n(CC(=O)Nc4ccc(F)cc4C)c32)cc1`, for which the “activity, negative = inhibition” value is 13.4%. Still for that read-out and setting: with `COc1cccc(NC(=O)C2C(c3ccccc3)C2(Cl)Cl)c1` (stereo unspecified) the figure was 0.796% [at 0.501 µM]; with `CCOc1ccccc1-c1cc(C(=O)N2CCOCC2)c2ccccc2n1`, 45.7% [at 102 µM].

On to `COc1ccc(-n2cnnc2SCC(=O)Nc2cccc([N+](=O)[O-])c2)cc1`, for which the activity, negative = inhibition is -3.5% [at 102 µM]. As to `CCc1nnc(NC(=O)Cc2cccs2)s1`, the “activity, negative = inhibition” value was 5.33% [at 102 µM]. Take `O=C1CCc2cc(S(=O)(=O)Nc3ccc(C(F)(F)F)cc3)cc3c2N1CC3`: the activity, negative = inhibition is -22.3% [at 0.501 µM]. Consider `CCn1c(C(=O)Nc2cc(Cl)ccc2C)cc2sc(Cl)cc21`, for which the “activity, negative = inhibition” value was 5.25%.

`O=C1c2ccccc2NC(c2ccc(-c3cccc(Cl)c3)o2)N1O` (stereo unspecified): the “activity, negative = inhibition” value was 25.2% [at 12.7 µM]. Turning to `CC(C)C(=O)Nc1ccc(C(=O)NNC(=O)c2cccs2)cc1`, the “activity, negative = inhibition” value was 61.3%.

In the case of `COc1ccc(Cc2n[nH]c(=S)n2NC(=O)Nc2ccc(C)cc2)cc1`, the Potency is 8.91 µM (active).

With `Cc1ccc(S(=O)(=O)NCC(=O)N(CC(=O)NCC2CCCO2)c2cccc(F)c2)cc1` (stereo unspecified), the activity, negative = inhibition was -4.98% [at 102 µM].

Turning to `CCOC(=O)C(C)n1cnc2c(nnn2-c2ccc(F)cc2)c1=O` (stereo unspecified), the activity, negative = inhibition is 13.5% [at 102 µM]. Consider `CCOC(=O)c1c(-n2cnnn2)sc(C)c1C`, for which the Potency was 8.91 µM (active).

For the molecule `COc1cccc(OCCCN2CCCCCC2)c1`, the Potency was 11.2 µM (active).
